Screens: PubChem BioAssay, DiRusso Lab, Biochemistry Department, University of Nebraska
Many of the other results were omitted from the sample, so hits are more common in it than they were.
Algae TAG accum: increases triacylglycerol in Chlamydomonas reinhardtii. calls only at 10 µM (by protocol). Chlamydomonas reinhardtii TAG, Nile Red fluorescence, 72 h. 44,000 tested, 0.84% active; call rule not given here;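 also: hits raise Nile Red signal meaning more stored TAG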
* = called active by the depositor; i = inactive; + = active, no number.

SMILES | Algae TAG accum
O=c1c(CN2CCN(Cc3ccc4c(c3)OCO4)CC2)coc2ccccc12 | i
O=Cc1c(Sc2ccc(Cl)cc2)nc2ccccn2c1=O | i
COc1ccc(OCCCN2CCCC(C)C2)cc1 (centres undefined) | +
c1ccc(CN2CCC(N3CCN(Cc4ccccn4)CC3)CC2)cc1 | i
O=C(c1ccc(F)cc1)N1CCN(CC2CC3C=CC2C3)CC1 (centres undefined) | i
COc1ccc(CCNC(=O)c2ccc(N3CCOCC3)c([N+](=O)[O-])c2)cc1OC | i
Cc1ccc(NC(=O)c2ccc(Cl)cc2)c(C)c1 | i
Fc1ccccc1N1CCN(CC2CCCCC2)CC1 | +
O=C(Nc1ccc2c(c1)OCO2)c1c(F)c(F)c(F)c(F)c1F | +
O=S(=O)(Cc1ccccc1)Nc1ccc(I)cc1 | i
OC(COc1ccccc1Br)CN(C1CCCCC1)C1CCCCC1 (centres undefined) | i
Cc1ccc(OCC(O)CN(C)C2CCCCC2)cc1C (centres undefined) | +
Cn1cccc1CN1CCN(Cc2ccco2)CC1 | i
COc1cccc(OC)c1C(=O)Nc1ccc([N+](=O)[O-])cc1 | i
O=C(Cn1cnc2scc(-c3cccc([N+](=O)[O-])c3)c2c1=O)NCc1ccccc1 | i
O=[N+]([O-])c1ccc(CNC2CCCCCC2)cc1 | +
O=C(c1ccccc1I)N1CCN(c2cccc(Cl)c2)CC1 | i
CCCCOc1ccc(C(=O)Nc2ccc(NC(=O)CCC)cc2)cc1 | i
O=C(C1CCN(Cc2ccccc2Cl)CC1)N1CCCC1 | i
O=C(CCCc1ccccc1)NC1C2CC3CC(C2)CC1C3 (centres undefined) | i
CC(O)CCc1nc2ccc([N+](=O)[O-])cc2[nH]1 (centres undefined) | i
CCc1c(O)nc(SCC(=O)c2ccccc2)n(-c2ccccc2C)c1=O | i
COc1ccccc1CN1CCC(O)CC1 | i
COc1cc(C=O)ccc1OCCOc1ccc(Cl)cc1Cl | i
CC1CCCCN1S(=O)(=O)c1ccc(C(=O)Nc2ccc([N+](=O)[O-])cc2)cc1 (centres undefined) | i
SMILES | Algae TAG accum
O=S(=O)(c1ccc(F)cc1)N1CCN(C2CCCC2)CC1 | i
CCN(CC)CC#Cc1ccc(C#CCN(CC)CC)cc1 | +
O=[N+]([O-])c1ccc(O)c(CN2CCOCC2)c1 | i
CCN(CC)CCn1cccc1C=O | i
COc1cc2c(cc1OC)CN(Cc1ccc([N+](=O)[O-])cc1)CC2 | i
COc1ccc(CNc2ccccc2[N+](=O)[O-])cc1 | i
COc1ccc(OCc2nc(-c3ccc([N+](=O)[O-])cc3)no2)cc1 | i
CC(CNC(=O)c1ccc(F)cc1)CN(C)C (centres undefined) | i
OCCN1CCN(C2CCN(CC3CC4C=CC3C4)CC2)CC1 (centres undefined) | i
CCCCSc1nc2cc(C)ccc2n1C | i
Oc1ccc(Br)cc1CN1CCC(N2CCOCC2)CC1 | +
c1cc(CN2CCOCC2)cs1 | i
CN1CCN(C(=O)CN(C2CCCCC2)S(=O)(=O)c2ccc(Cl)cc2)CC1 | i
O=[N+]([O-])c1ccc(CN2CCN(C3CCN(Cc4ccccc4)CC3)CC2)cc1 | i
NNc1nnc(-c2ccccc2)c2ccccc12 | i
N#C/C(=C\c1c[nH]c2ccccc12)c1ccc([N+](=O)[O-])cc1 | i
O=C(NC1CCCC1)c1cccc(S(=O)(=O)N2CCc3ccccc3C2)c1 | i
Cc1ccc(OCCOCCN2CCN(C)CC2)c(I)c1 | +
Cc1ccc(Cn2cnc3c(cnn3-c3ccccc3)c2=O)c(C)c1 | +
O=C1C2C(C(=O)N1Cc1ccccc1)C2(c1ccccc1)c1ccccc1 (centres undefined) | i
COc1ccc(C(=O)N2CCN(C3C4CC5CC(C4)CC3C5)CC2)cc1 (centres undefined) | i
Clc1ccc(OCCCN2CCOCC2)c(Br)c1 | +
CN1CC=C(CNc2cccc3c2CCCC3)CC1 | +
CCc1ccccc1OCCN1CCOCC1 | i
N#C/C(=C\c1ccc([N+](=O)[O-])cc1)c1nc(-c2ccc(F)cc2)cs1 | i
SMILES | Algae TAG accum
O=[N+]([O-])c1ccc(CN2CCc3ccccc3C2)cc1 | +
Brc1cccc(OCCCCN2CCCC2)c1 | i
COc1cc(Cl)c(C)cc1NC(=O)c1cccnc1 | i
COCCNC(=O)C12CC3CC(C1)CC(C(=O)NCCOC)(C3)C2 | i
Cc1cc(Br)ccc1OCCCCN1CCOCC1 | i
CC1CCN(S(=O)(=O)c2ccc(NC(=O)COc3ccc([N+](=O)[O-])cc3)cc2)CC1 | i
O=C(c1ccc(CN2CCOCC2)cc1)N1CCN(c2ccc(F)cc2)CC1 | i
COc1ccc(OCCCN2CCCCC2)cc1 | +
Cc1ccc(NC(=O)Cc2ccc(Br)cc2)cc1 | i
COCCCN1C(=O)c2ccc(C(=O)Nc3ccc(Br)cc3)cc2C1=O | i
CCN1CCN(C2CC(=O)N(c3ccc(OC)cc3)C2=O)CC1 (centres undefined) | i
CCOc1cccc(OCCN2CCCC2)c1 | i
O=C(NCCCc1ccccc1)c1ccccc1[N+](=O)[O-] | i
COc1nc(Oc2ccc(=O)[nH]n2)nc(N(C)C)n1 | i
COc1ccc(CNC2CCSC2)cc1 (centres undefined) | +
Fc1ccccc1CSc1nnc(-c2ccncc2)n1-c1ccccc1 | i
COc1ccc(/C=C(/C#N)c2nc(-c3ccc(Cl)cc3Cl)cs2)cc1[N+](=O)[O-] | i
Cc1cc(C)c(OCCN2CCOCC2)c(C)c1 | i
O=C(c1ccc(Cl)cc1[N+](=O)[O-])N1CCN(c2ccc(F)cc2)CC1 | i
Cc1cc(C)c(C)c(OCC(=O)NCCN2CCOCC2)c1 | i
CC(=O)N(C1=C(N(C)C)C(=O)c2ccccc2C1=O)c1ccc(F)c(F)c1 | i
CCOc1ccc(-c2csc(C(C#N)=Cc3ccc(N(C)C)cc3)n2)cc1 | i
Clc1cccc(N2CCN(Cc3ccsc3)CC2)c1 | +
O=[N+]([O-])c1ccccc1CNc1ccc2c(c1)CCC2 | i
COc1ccc(C=C(C#N)c2nc(-c3ccc4c(c3)OCO4)cs2)cc1 | i
SMILES | Algae TAG accum
C=COCCNC(=O)Nc1cccc(Cl)c1 | i
CN1CCN(CCCc2ccccc2)CC1 | i
O=C(Nc1ccc2oc(-c3cccc(F)c3)nc2c1)c1ccco1 | i
COc1ccc2nc(SCc3ccccc3OC)[nH]c2c1 | i
Cc1ccccc1N(CC(=O)NCc1ccco1)S(C)(=O)=O | i
Cc1cc(Br)ccc1NS(=O)(=O)c1ccc(F)cc1 | i
O=C(c1ccc([N+](=O)[O-])cc1)N1CCN(CCO)CC1 | i
O=C1c2ccccc2C(=O)C1(Nc1cccc([N+](=O)[O-])c1)c1ccccc1 | i
N#C/C(=C\c1ccc(O)c([N+](=O)[O-])c1)c1nc2ccccc2[nH]1 | i
COc1ccccc1N1CCN(C(=O)Nc2ccccc2Cl)CC1 | i
COc1ccc(N2CCN(C(=O)COc3ccc(Cl)cc3)CC2)cc1 | i
CCN(Cc1ccccc1)C(=O)C1CCN(CCCc2ccccc2)CC1 | +
Cc1ccc(C)c(N2CCN(CC3CC4C=CC3C4)CC2)c1 (centres undefined) | +
COc1cc(C(=O)Nc2ccc(S(=O)(=O)Nc3ncccn3)cc2)cc(OC)c1OC | +
COc1ccc(S(=O)(=O)N(CC(=O)N2CCCC2)c2cc(C)cc(C)c2)cc1OC | i
Cc1ccc2nc(-c3ccc(N4C(=O)CCC4=O)cc3)sc2c1 | i
